# The list is not random: actives were taken first. Their share in the collection is about 13%.
# Lassa entry inh – inhibitors of Lassa virus binding or cell entry | Lassa virus pseudotype entry inhibition, cell reporter | Potency, µM (highest dose often 37.9 µM), for the others: at the top dose activity change, negative = inhibition, usual class: inhibitors | 300,000 compounds, 1.2% hits; calls by dose curve; tested in HEK293 cells; also: potency is read from the fitted curve at half-maximal effect; % is scaled to controls: 0 for no effect and ±100 for the full control effect; nearly all actives have a fitted effect of over 50% in size
# CHX counter – counter-screen for Shiga toxin inhibitors: cycloheximide protein synthesis inhibition. cell reporter, cycloheximide protein synthesis inhibition counterscreen. AID 2314. 300,000 compounds, 12% hits. max response, %; in the data active = max response mostly above about 13%, no sharp cut-off; inactive = mostly below about 14%; also: read at 38.3 µM for the half of the compounds with a filed dose; 0% is about no effect
# FMDV inh – blocks foot and mouth disease virus | Potency, µM (doses to about 57.9 µM), inactives show at the top dose activity change, negative = inhibition, actives largely listed as inhibitors | FMDV antiviral cell-based qHTS | 410,000 compounds, 1.2% hits; calls by dose curve; tested in HEK293T cells; also: read-out not given here; potency is read from the fitted curve at half-maximal effect; % is scaled to controls: 0 for no effect and ±100 for the full control effect; nearly all actives have a fitted effect of over 45% in size
# Marburg entry inh – Marburg virus entry inhibition | Marburg virus pseudotyped entry inhibition, cell reporter | Potency, µM (highest dose often 37.8 µM), for inactives: at the top dose activity change, negative = inhibition, hits mostly inhibitors | 300,000 compounds, 1.8% hits; calls by dose curve; tested in HEK293 cells; also: potency is read from the fitted curve at half-maximal effect; % is scaled to controls: 0 for no effect and ±100 for the full control effect
# HCV inh – blocks hepatitis C virus; Huh7.5.1 HCVcc-Cre infection, luciferase reporter, 44 h; Potency, µM (highest dose often 41.8 µM), inactives show at the top dose activity change, negative = inhibition, most hits filed as inhibitors; 340,000 compounds, 3.4% hits; active = well fitted inhibition curve with a large enough effect; inconclusive = small, poorly fitted or top-dose-only effect, or another doubt; inactive = no such curve, though single readings can be large or run the other way; also: potency is read from the fitted curve at half-maximal effect; % is scaled to controls: 0 for no effect and ±100 for the full control effect
#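 Reporter virus HCVcc-Cre (~0.5 moi) infects cells exposed to compound; seeding density 1,000 cells/well with 4 h settling beforehand. Luminescence, 15 sec read, taken 44 h post-infection following a 15 min RT substrate incubation.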
# Shiga inhibitor – Shiga toxin inhibition; Vero cells, Shiga toxin protein synthesis inhibition reporter; 290,000 compounds, 9.2% hits; inhibition, % at 38.7 µM; AID 2315; in the data active = inhibition mostly above about 28%, no sharp cut-off; inactive = mostly below about 43%; also: 0% is about no effect
# The depositor's hits bear a star; ? = inconclusive; . = not tested or not shown; ! = a repeat was not active; [ ] = dose if it differs, or a comment.
SMILES,Lassa entry inh,CHX counter,FMDV inh,Marburg entry inh,HCV inh,Shiga inhibitor
Cc1sc2ncnc(NCC(O)c3ccc([N+](=O)[O-])cc3)c2c1C (stereo not given),?,-1.7,?,?,11.2µM*,-8.0
Cc1cccc(C(=O)Nc2ccc3ccccc3c2)c1,.,52.4*,24.6%,.,?,91.6*
O=C(c1cccs1)C1CN2CCC1CC2 (stereo not given),-0.7%,1.1,-3.4%,-8.1%,-3.9%,-8.0
Cc1ccc(/C(COc2ccccc2O)=N\O)cc1,13.8%,13.3,.,4.9%,9.3%,22.1
Cc1cc(C(=O)Nc2cccc(NC(=O)c3ccco3)c2)ccc1[N+](=O)[O-],-27.4%[46.1 µM],18.9*,2.0%,11.9%[46.1 µM],?,26.6*
O=C(NC1=NCCS1)c1ccccc1F,?,.,23.3%,3.2%[14.2 µM],6.8%,.
O=C(NCc1ccccc1)c1cc2ccc(O)cc2oc1=O,-1.0%,21.4*,31.3%,3.4%,18.4%,42.2*
CC(C)CCNC(=O)CCCOc1ccccc1,1.7%,1.5,-2.7%,-27.9%,-6.9%,-14.4
O=Cc1ccc(-c2c(-c3ccccc3)oc3c2C(OCCCCO)CCC3)o1 (stereo not given),.,.,-8.5%,.,.,.
Cc1cccc(-n2ncc3c2CCCC3NC(=O)C2CCOCC2)c1C (stereo not given),-8.5%,-2.3,0.0%,-29.1%,22.4µM*,-18.0
CC(=O)Nc1ccc(NC(=O)Cc2ccc(-c3ccccc3)cc2)cc1,.,12.8,-2.9%,.,6.7%,13.3
Cc1nn(C)c(C(=O)N/N=C/c2ccccc2)c1[N+](=O)[O-],-4.0%,-1.5,10.0%,11.3%,10.2%,-6.1
Cc1cc(C)c(C(=O)Cn2nc(C(=O)O)c3ccccc3c2=O)cc1C,0.7%,7.5,22.8%,0.2%[46.1 µM],6.2%,50.4
CC(=O)OC1CC(OC(C)=O)[C@]2(C)C(CC(OC(C)=O)[C@@]3(C)C4=CC(=O)OC(c5ccoc5)[C@]4(C)CCC32)C1(C)C (stereo not given in full),.,.,5.6%,.,.,.
Cc1cc(=O)c(C(=O)O)nn1-c1ccc(Cl)cc1,.,-0.6,-23.5%,.,16.1%,-5.4
Nc1nn(-c2cccc(F)n2)cc1-c1ccccc1,?,40.4*,-36.9%,?,-13.1%,107.3*
CCOc1ccccc1N1CC(C(=O)Nc2ccccc2N2CCOCC2)CC1=O (stereo not given),28.4%,37.9*,0.0%,-15.4%,?,17.3
Cn1c(=O)c(C(=O)c2ccccc2)nc2ccccc21,18.0%,-5.4,4.8%,-5.6%,25.7%,-17.9
Cc1ccc(S(=O)(=O)N2CCOCC2)cc1NC(=O)c1cc2c(s1)CCC2,3.5%,-5.1,-21.4%,-25.0%,-26.4%,-11.4
CCN(C(=O)c1cc2cc3ccc(OC)cc3nc2o1)c1cccc(C)c1,?,.,-1.6%,-29.3%[46.1 µM],.,.
COc1ccc(/C=N/NC(=S)Nc2cc(S(=O)(=O)N3CCOCC3)ccc2N2CCOCC2)cc1O,?,-3.8,?,?,10µM*,-2.4
CCCCCNC(=O)C(c1ccc(OC)cc1)n1c(=O)c(-c2ccco2)nc2ccccc21 (stereo not given),.,.,-2.7%,.,.,.
Cc1nn(-c2ccccc2)cc1/C=N/NS(=O)(=O)c1ccccc1,10.0%,15.8,43.3%,2.9%[46.1 µM],0.1%,-20.8
Cc1ccc(OCc2cc(C(=O)N3CCN(C4CCCC4)CC3)no2)cc1C,-3.4%,41.7*,24.4%,?,-24.2%,52.8*
CC(=O)Nc1cccc(OCc2cccc([N+](=O)[O-])c2)c1,15.1%[46.1 µM],.,9.4%,12.3%,-18.1%,.
SMILES,Lassa entry inh,CHX counter,FMDV inh,Marburg entry inh,HCV inh,Shiga inhibitor
CCN(CC)c1ccc(/C=N/NC(=O)Cc2cccs2)c(O)c1,3.16µM*,32.0*,22.1%,16.4µM*,?,78.4*
COc1ccc(NC(=O)C(=S)NC2CCCCC2)cc1,?,47.1*,0.0%,?,-9.8%,117.6*
Cc1cccc(C)c1OCC(O)Cn1c2ccccc2c2ccccc21 (stereo not given),2.2%,-4.8,?,?,?,-6.0
O=C(CCCN1CCC(O)(c2ccc(Cl)cc2)CC1)c1ccc(F)cc1,?,-2.0,-15.9%,10.3µM*,?,7.0
COc1ccccc1CC(=O)Nc1ccc(NC(=O)c2cccs2)cc1,-22.5%,-2.6,-18.2%,?,?,-4.7
Cc1cc(C(=O)Nc2ccc3c(c2)OCCO3)ccc1[N+](=O)[O-],.,26.9*,-34.5%,.,7.8%,.

# Bioassay records from PubChem.
